# Assay results as given in PubChem BioAssay (NCATS).
# Records with an inconclusive call do not appear. Where a call stands in place of a potency, no number is given. Active and inactive are the calls of the source. Unless noted, calls come from the whole dose curve.
# Assays:
# [1] = qHTS for Inhibitors of the Functional Ribonucleoprotein Complex (vRNP) of Lassa (LASV) Arenavirus: LASV Primary Screen - GLuc reporter signal (AID 1347082; calls by dose curve; tested in HEK293 reporter line; note: nearly all actives have a fitted effect of over 60% in size; note: potency is the fitted concentration of half-maximal effect)
# [2] = target: Nucleoprotein (Lymphocytic choriomeningitis virus (strain Armstrong)) (UniProt P09992); assay: qHTS for Inhibitors of the Functional Ribonucleoprotein Complex (vRNP) of Lymphocytic Choriomeningitis Arenaviruses (LCMV): LCMV Primary Screen - GLuc reporter signal (AID 1347086); note: nearly all actives have a fitted effect of over 70% in size; note: potency is the fitted concentration of half-maximal effect
# Chain of Nucleoprotein (Lymphocytic choriomeningitis virus (strain Armstrong)) (P09992 whole entry, looked up): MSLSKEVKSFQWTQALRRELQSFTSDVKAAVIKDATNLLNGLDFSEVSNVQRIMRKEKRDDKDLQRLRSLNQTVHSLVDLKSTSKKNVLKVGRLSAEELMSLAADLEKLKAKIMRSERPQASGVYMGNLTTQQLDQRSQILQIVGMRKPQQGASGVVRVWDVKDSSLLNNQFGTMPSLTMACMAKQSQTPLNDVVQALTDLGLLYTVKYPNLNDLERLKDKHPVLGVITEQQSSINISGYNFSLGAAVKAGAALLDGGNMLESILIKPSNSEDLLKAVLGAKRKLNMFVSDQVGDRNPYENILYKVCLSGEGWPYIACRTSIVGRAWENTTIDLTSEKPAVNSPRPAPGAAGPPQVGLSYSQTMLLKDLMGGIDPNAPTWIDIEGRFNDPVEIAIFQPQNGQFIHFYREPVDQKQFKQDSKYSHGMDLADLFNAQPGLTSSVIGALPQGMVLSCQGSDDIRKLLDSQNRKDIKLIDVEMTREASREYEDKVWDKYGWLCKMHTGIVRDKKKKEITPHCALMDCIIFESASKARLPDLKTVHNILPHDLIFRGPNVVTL
# [3] = Cytotoxicity counterscreen for inhibitors of SARS-CoV-2 cell entry (AID 1645845); note: nearly all actives have a fitted effect of over 50% in size
# How it was run: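 Expi293F/hACE2 cells seeded overnight; cpd pin-transferred in DMSO, 1 h preincubation, + media, 48 h 37 C 5% CO2; ATPLite 1step luminescence; normalized to cells and no cells.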
# [4] = Primary qHTS to identify inhibitors of SARS-CoV-2 cell entry (AID 1645846); settings: activity change, negative = inhibition: at 57.1 µM (top of the series) unless noted; note: nearly all actives have a fitted effect of over 45% in size; note: potency is the fitted concentration of half-maximal effect
# How it was run: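 Luminescence readout (Bright-Glo luciferase) 48 h after pseudoparticle addition. HEK293-ACE2 cells, 1500/well; compound pre-incubation 1 h; Normalized to spike PP and bald PP.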
# [5] = Inducers of the Endoplasmic Reticulum Stress Response (ERSR) in human glioma: Validation (AID 504836; active = well fitted curve in the direction sought with a large enough effect; an effect the other way counts as inactive or inconclusive)
# How it was run: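 Stably transfected U87-MG human glioma cells carrying a GRP78-based luminescent sensor were seeded at 1000 cells/well, pin-dosed with compounds and incubated 16 h. Luciferase reagent was then added, and end-point luminescence was read after 10 min at room temperature.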
# [6] = Confirmatory qHTS to identify inhibitors of SARS-CoV-2 cell entry (AID 1645844); note: nearly all actives have a fitted effect of over 45% in size; note: potency is the fitted concentration of half-maximal effect
# How it was run: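 HEK293-ACE2 cells (Expi293F stably expressing human ACE2) were pretreated with compounds for 1 hr at 37C, then infected with MLV-based particles carrying Wuhan-Hu-1 spike (C-terminal 19-aa truncation). Luciferase luminescence read after 48 hr; normalized to spike PP (100%) and bald PP (0%).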
# [7] = VSVG counterscreen qHTS to identify inhibitors of SARS-CoV-2 cell entry (AID 1645847); note: nearly all actives have a fitted effect of over 65% in size; note: potency is the fitted concentration of half-maximal effect
# How it was run: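 HEK293-ACE2 cells (Expi293F stably expressing human ACE2) were pretreated with compound for 1 h at 37 °C, then infected with MLV-based VSV-G pseudotyped particles for 48 h. Luciferase luminescence was normalized to VSV-G PP and bald PP wells.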
# [8] = Primary qHTS for inhibitors of SARS-S pseudo-typed particle cell entry (AID 1479145); note: nearly all actives have a fitted effect of over 45% in size
# [9] = Primary qHTS for Huh7 cytotoxicity: counterscreen for inhibitors of MERS-S pseudotyped particle cell entry (AID 1479147); settings: outcome: dose series up to 57.1 µM unless noted
# [10] = Primary qHTS for Vero E6 cytotoxicity: counterscreen for inhibitors of SARS-S pseudo-typed particle cell entry (AID 1479150); settings: outcome: dose series up to 57.1 µM unless noted
# [11] = qHTS for Inhibitors of the Functional Ribonucleoprotein Complex (vRNP) of Lassa (LASV) Arenavirus: Viability assay - alamar blue signal for LASV Primary Screen (AID 1347083; calls by dose curve; tested in HEK293 reporter line; note: nearly all actives have a fitted effect of over 80% in size; note: potency is the fitted concentration of half-maximal effect)
# [12] = Validation screen for inhibitors of Lassa infection (AID 463096); note: potency is the fitted concentration of half-maximal effect
# [13] = target: Rap guanine nucleotide exchange factor 3 (Homo sapiens) (UniProt O95398); assay: Confirmatory qHTS for agonist of cAMP-regulated guanine nucleotide exchange factor 3 (EPAC1) (AID 1645881; active = well fitted curve in the direction sought with a large enough effect; an effect the other way counts as inactive or inconclusive;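 note: EPAC1 catalysed release of BODIPY-GDP from Rap1B seen as fluorescence loss; nearly all actives have a fitted effect of over 75% in size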)
# Chain of Rap guanine nucleotide exchange factor 3 (Homo sapiens) (O95398 whole entry, looked up): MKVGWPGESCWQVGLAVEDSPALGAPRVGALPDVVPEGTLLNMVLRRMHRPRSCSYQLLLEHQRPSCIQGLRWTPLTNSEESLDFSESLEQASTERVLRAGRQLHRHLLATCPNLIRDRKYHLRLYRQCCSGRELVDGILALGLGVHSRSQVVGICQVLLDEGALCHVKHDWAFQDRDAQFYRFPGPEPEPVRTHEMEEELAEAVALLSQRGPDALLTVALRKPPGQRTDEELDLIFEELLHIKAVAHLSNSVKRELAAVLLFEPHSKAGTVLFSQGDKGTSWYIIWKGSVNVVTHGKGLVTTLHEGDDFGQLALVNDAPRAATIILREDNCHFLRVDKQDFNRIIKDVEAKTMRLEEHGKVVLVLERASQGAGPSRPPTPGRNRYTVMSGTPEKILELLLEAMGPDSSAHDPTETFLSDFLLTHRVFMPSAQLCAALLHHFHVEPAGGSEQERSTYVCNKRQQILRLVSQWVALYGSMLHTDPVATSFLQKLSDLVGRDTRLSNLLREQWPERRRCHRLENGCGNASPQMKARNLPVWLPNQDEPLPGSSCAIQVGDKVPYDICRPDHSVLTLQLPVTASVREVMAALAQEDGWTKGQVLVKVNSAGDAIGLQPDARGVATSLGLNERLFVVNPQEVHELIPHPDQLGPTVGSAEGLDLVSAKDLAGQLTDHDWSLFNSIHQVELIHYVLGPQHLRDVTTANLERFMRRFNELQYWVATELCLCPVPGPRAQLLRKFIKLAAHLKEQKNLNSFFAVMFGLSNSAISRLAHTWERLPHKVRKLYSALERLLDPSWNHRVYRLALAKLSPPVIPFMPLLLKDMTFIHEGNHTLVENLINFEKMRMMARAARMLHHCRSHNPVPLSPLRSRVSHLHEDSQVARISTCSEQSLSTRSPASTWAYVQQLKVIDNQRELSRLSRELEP
# [14] = target: Rap guanine nucleotide exchange factor 4 (Homo sapiens) (UniProt Q8WZA2); assay: Confirmatory qHTS for agonist of cAMP-regulated guanine nucleotide exchange factor 4 (EPAC2) (AID 1645884; active = well fitted curve in the direction sought with a large enough effect; an effect the other way counts as inactive or inconclusive;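 note: nucleotide exchange releases bodipy-GDP from Rap1 and this lowers its fluorescence; nearly all actives have a fitted effect of over 65% in size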)
# Chain of Rap guanine nucleotide exchange factor 4 (Homo sapiens) (Q8WZA2 whole entry, looked up): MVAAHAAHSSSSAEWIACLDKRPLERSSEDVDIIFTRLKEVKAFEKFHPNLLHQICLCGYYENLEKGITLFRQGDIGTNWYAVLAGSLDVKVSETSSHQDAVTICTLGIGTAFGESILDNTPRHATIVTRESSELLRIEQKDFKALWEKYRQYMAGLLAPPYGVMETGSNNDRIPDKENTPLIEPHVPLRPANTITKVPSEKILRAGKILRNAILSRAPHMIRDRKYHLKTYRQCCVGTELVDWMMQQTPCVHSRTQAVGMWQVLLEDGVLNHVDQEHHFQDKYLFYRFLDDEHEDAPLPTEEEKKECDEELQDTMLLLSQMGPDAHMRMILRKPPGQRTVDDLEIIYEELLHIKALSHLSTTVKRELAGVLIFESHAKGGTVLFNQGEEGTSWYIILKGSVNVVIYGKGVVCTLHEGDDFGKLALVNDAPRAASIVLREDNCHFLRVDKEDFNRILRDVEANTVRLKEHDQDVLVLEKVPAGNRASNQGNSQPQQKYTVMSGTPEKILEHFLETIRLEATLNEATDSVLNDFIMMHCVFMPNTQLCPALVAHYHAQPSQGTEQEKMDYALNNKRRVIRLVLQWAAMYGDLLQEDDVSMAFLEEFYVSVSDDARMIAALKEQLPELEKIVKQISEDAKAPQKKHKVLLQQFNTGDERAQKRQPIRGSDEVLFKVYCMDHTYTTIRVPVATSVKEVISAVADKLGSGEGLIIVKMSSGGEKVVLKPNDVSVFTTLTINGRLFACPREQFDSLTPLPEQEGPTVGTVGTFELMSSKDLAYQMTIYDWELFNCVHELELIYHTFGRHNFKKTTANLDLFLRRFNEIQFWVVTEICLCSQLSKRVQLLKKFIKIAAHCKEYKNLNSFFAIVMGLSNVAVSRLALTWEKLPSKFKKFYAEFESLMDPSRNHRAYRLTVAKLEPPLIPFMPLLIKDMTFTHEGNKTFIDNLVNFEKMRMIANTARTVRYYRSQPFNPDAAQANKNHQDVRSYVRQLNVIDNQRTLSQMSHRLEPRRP
# [15] = target: Rap guanine nucleotide exchange factor 4 (Homo sapiens) (UniProt Q8WZA2); assay: Confirmatory qHTS for antagonist of cAMP-regulated guanine nucleotide exchange factor 4 (EPAC2) (AID 1645885; active = well fitted curve in the direction sought with a large enough effect; an effect the other way counts as inactive or inconclusive; note: nearly all actives have a fitted effect of over 25% in size)
# [16] = target: Rap guanine nucleotide exchange factor 3 (Homo sapiens) (UniProt O95398); assay: Counterscreen qHTS for antagonist of cAMP-regulated guanine nucleotide exchange factor 3 (EPAC1) (AID 1645888; active = well fitted curve in the direction sought with a large enough effect; an effect the other way counts as inactive or inconclusive;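 note: fluorescence loss as bound BODIPY-GDP is released from Rap1B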)
# How it was run: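 Measured: fluorescence of BODIPY-GDP bound to Rap1B, which falls as exchange proceeds. Conditions include 50 uM competing GDP, 5 and 30 min reads, and a later cAMP challenge for antagonist detection.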
# [17] = target: Voltage-gated inwardly rectifying potassium channel KCNH2 (Homo sapiens) (UniProt Q12809); assay: qHTS Assay for Small Molecule Inhibitors of the Human hERG Channel Activity (AID 588834; active = well fitted curve in the direction sought with a large enough effect; an effect the other way counts as inactive or inconclusive;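 note: potency is the fitted concentration of half-maximal effect; lower thallium flux fluorescence means stronger hERG block; nearly all actives have a fitted effect of over 50% in size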)
# Chain of Voltage-gated inwardly rectifying potassium channel KCNH2 (Homo sapiens) (Q12809 whole entry, looked up): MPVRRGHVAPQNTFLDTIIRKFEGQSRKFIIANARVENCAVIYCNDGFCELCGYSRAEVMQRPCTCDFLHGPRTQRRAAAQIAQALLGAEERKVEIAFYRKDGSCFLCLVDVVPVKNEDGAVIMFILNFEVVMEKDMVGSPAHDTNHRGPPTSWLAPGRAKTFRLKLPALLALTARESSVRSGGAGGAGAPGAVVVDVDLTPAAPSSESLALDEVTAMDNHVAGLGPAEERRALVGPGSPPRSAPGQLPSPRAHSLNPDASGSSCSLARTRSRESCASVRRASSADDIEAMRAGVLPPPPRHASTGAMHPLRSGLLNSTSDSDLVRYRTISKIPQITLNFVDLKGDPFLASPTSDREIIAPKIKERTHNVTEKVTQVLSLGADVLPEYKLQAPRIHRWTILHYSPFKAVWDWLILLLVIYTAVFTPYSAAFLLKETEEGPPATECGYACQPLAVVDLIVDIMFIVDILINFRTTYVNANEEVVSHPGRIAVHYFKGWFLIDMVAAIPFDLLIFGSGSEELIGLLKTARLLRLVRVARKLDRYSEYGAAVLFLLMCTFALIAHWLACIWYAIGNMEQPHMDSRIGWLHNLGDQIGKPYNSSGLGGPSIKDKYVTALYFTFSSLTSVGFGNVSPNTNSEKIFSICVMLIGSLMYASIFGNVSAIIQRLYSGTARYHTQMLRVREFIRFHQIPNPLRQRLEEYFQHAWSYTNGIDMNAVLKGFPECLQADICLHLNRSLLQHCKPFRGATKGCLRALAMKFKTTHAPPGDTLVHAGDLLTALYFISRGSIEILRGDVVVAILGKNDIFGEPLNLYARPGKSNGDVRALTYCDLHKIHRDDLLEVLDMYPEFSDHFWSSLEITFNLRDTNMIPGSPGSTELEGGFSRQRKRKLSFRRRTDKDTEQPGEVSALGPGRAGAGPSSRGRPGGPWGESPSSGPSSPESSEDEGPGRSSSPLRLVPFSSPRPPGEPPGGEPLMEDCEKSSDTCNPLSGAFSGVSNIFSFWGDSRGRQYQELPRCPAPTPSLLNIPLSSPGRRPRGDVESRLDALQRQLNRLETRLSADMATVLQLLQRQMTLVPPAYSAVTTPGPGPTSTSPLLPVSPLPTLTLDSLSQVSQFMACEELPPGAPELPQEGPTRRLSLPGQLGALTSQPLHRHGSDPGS
# How it was run: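 U2OS cells transduced with hERG via BacMam (MOI ~100), plated 2000/well, loaded with FluxOR thallium dye, compound ~10 min, then stimulation buffer; fluorescence decrease read kinetically; AC50 from Hill fits.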
# [18] = target: Alpha-galactosidase (Coffea arabica) (UniProt Q42656); assay: Counterscreen for Glucocerebrosidase Inhibitors: qHTS Assay for Coffee Bean alpha-Galactosidase at pH 5.9 (AID 998; active = well fitted curve in the direction sought with a large enough effect; an effect the other way counts as inactive or inconclusive)
# Chain of Alpha-galactosidase (Coffea arabica) (Q42656 whole entry, looked up): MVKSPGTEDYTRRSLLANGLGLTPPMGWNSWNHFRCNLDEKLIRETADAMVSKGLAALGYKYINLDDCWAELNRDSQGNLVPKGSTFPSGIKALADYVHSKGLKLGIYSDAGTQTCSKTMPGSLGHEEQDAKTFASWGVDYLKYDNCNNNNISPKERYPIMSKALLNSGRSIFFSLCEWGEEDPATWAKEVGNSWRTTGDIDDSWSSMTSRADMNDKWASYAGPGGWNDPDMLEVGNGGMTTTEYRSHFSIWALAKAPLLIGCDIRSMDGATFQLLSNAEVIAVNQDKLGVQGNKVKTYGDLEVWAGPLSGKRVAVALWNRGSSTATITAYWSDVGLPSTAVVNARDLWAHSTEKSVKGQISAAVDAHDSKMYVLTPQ
# How it was run: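 Green coffee bean enzyme (2 nM final) was incubated with compounds (0.7 nM–77 uM) and 4-methylumbelliferyl alpha-D-galactopyranoside (80 uM) in citrate buffer pH 5.9, 20 min at room temperature. High-pH stop; fluorescence 365/440 nm; AC50 from Hill fits.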
# [19] = target: Alpha-galactosidase (Coffea arabica) (UniProt Q42656); assay: Counterscreen for Glucocerebrosidase Inhibitors: qHTS Assay for Coffee Bean alpha-Galactosidase at pH 4.5 (AID 957; active = well fitted curve in the direction sought with a large enough effect; an effect the other way counts as inactive or inconclusive)
# How it was run: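 Coffee bean alpha-galactosidase 2 nM, substrate 4-MU-alpha-Gal 80 uM, pH 4.5 citrate/Tween-20, 20 min RT. Cpd titration 0.7 nM–77 uM. Stop pH 10, fluorescence 365/440 nm; Hill-equation AC50.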
# [20] = qHTS profiling of the MIPE4 collection as inhibitors of Plasmodium falciparum (3D7) proliferation (AID 743344; call rule not given here); settings: P. falciparum 3D7 in erythrocytes, SYBR Green DNA fluorescence, 72 h; at 28.5 µM (top of the series) unless noted
# How it was run: (§1)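 Erythrocytes infected with P. falciparum (0.3% parasitemia, 2.5% hematocrit) incubated with compounds 72 h at 37 C, 5% CO2. Lysis with saponin/Triton buffer containing SYBR Green I, overnight at room temperature in the dark; DNA fluorescence (485/535 nm) normalised to 0.29 uM artemisinin and DMSO.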
# [21] = qHTS profiling of the MIPE4 collection as inhibitors of Plasmodium falciparum (DD2) proliferation (Rep 2) (AID 743346; call rule not given here); settings: P. falciparum Dd2 in erythrocytes, SYBR Green DNA, 72 h; at 28.5 µM (top of the series) unless noted
# How it was run: as §1
smiles,measurement,setting,value
N=c1ccn2c(n1)O[C@H]1[C@@H](O)[C@@H](CO)O[C@H]12,Potency,[1],inactive
same,Potency,[2],inactive
same,Potency,[3],inactive
same,Potency,[4],10 µM (active)
Cn1cnc(=N)c2[nH]cnc21,Potency,[1],inactive
same,Potency,[2],inactive
same,Potency,[3],inactive
same,"activity change, negative = inhibition",[4],-0.211% [at 114 µM]
CCc1cccc(CC)c1NC(=O)N1Cc2[nH]nc(NC(=O)c3ccc(N4CCN(C)CC4)cc3)c2C1,Potency,[1],inactive
same,Potency,[2],inactive
same,Potency,[3],inactive
COc1cc2c(c(OC)c1OC)-c1ccc(OC)c(=O)cc1C(N)CC2 (configuration not stated),Potency,[1],inactive
same,Potency,[2],0.178 µM (active)
CC[C@H](C)C(=O)O[C@H]1CCC=C2C=C[C@H](C)[C@H](CC[C@@H]3C[C@@H](O)CC(=O)O3)[C@H]21,outcome,[5],inactive
same,Potency,[1],inactive
same,Potency,[6],inactive
same,Potency,[3],inactive
same,"activity change, negative = inhibition",[4],-51.5%
same,Potency,[7],inactive
CCOC(=O)N1CCN([N+]([O-])=NOc2ccc([N+](=O)[O-])cc2[N+](=O)[O-])CC1,Potency,[1],inactive
same,Potency,[2],inactive
NC(=NCCCCCCN=C(N)N=C(N)Nc1ccc(Cl)cc1)N=C(N)Nc1ccc(Cl)cc1,Potency,[1],inactive
same,Potency,[2],inactive
same,Potency,[4],17.8 µM (active)
CC(C)(C)c1nc(-c2cccc(NS(=O)(=O)c3c(F)cccc3F)c2F)c(-c2ccnc(N)n2)s1,Potency,[1],inactive
same,Potency,[2],inactive
same,Potency,[8],inactive
same,outcome,[9],inactive
same,outcome,[10],inactive
same,Potency,[3],inactive
same,Potency,[4],28.2 µM (active)
O=C(NC1CC1)c1cccc(-c2ccc3c(NC(=O)C4CC4)n[nH]c3c2)c1,Potency,[1],inactive
same,Potency,[6],17.1 µM (active)
same,Potency,[4],7.94 µM (active)
same,Potency,[7],15.2 µM (active)
CC[C@]12C=CCN3CC[C@@]4(c5cc([C@@]6(C(=O)OC)C[C@H]7C[C@@H](C(C)(F)F)CN(Cc8c6[nH]c6ccccc86)C7)c(OC)cc5N(C)[C@H]4[C@@](O)(C(=O)OC)[C@H]1OC(C)=O)[C@@H]32,Potency,[11],0.0172 µM (active)
CN1CCCC1CCOC(C)(c1ccccc1)c1ccc(Cl)cc1 (configuration not stated),Potency,[12],10 µM (active)
same,outcome,[5],inactive
same,Potency,[1],inactive
COc1cc2c(cc1OC)-c1c(OC)c(OC)cc3c1C(C2)N(C)CC3 (configuration not stated),Potency,[1],inactive
same,outcome,[13],inactive
same,outcome,[14],inactive
same,Potency,[15],inactive
same,outcome,[16],inactive
COc1ccc(-c2cc3ncc(C)n3c(Nc3ncccc3C(N)=O)n2)cc1OC,outcome,[5],inactive
same,Potency,[1],inactive
Cc1ncnc2nc[nH]c12,Potency,[11],1.58 µM (active)
CC(C)ON([C@@H](C(=O)NO)C(C)C)S(=O)(=O)c1ccc(-c2ccccc2)cc1,outcome,[5],inactive
same,Potency,[1],inactive
c1nc2nc(Nc3ccc(N4CCOCC4)cc3)nc(NC3CCCCC3)c2[nH]1,Potency,[1],inactive
same,Potency,[3],inactive
COCCOc1nc(-c2ccc(Cl)c(Cl)c2)n(-c2ccc(NC(=O)CCl)cc2)n1,Potency,[11],inactive
CC1CNCCN1S(=O)(=O)c1cccc2cnccc12 (configuration not stated),Potency,[12],inactive
same,outcome,[5],inactive
same,Potency,[1],inactive
CC(C=CC(=O)NO)=C[C@@H](C)C(=O)c1ccc(N(C)C)cc1,Potency,[11],15.3 µM (active)
CC(=O)OC1(C)CC(C)C(=O)C(C(O)CC2CC(=O)NC(=O)C2)C1 (configuration not stated),Potency,[11],inactive
O[Si](CCCN1CCCCC1)(c1ccc(F)cc1)C1CCCCC1 (configuration not stated),outcome,[5],inactive
same,Potency,[17],14.1 µM (active)
same,Potency,[1],inactive
CCCCCCC/C=C/C=O,Potency,[11],inactive
COc1ccc(COc2cc3oc(=O)c4cc(C(C)O)ccc4c3cc2OC)cc1 (configuration not stated),Potency,[1],inactive
same,"activity change, negative = inhibition",[4],-25.6%
O=Nc1c(-c2c(O)[nH]c3ccccc23)[nH]c2ccccc12,outcome,[18],inactive
same,Potency,[1],inactive
C[C@@]12C(=O)OC(=O)[C@@]1(C)C1CCC2O1,Potency,[11],19.3 µM (active)
CNCCc1cnc(CCC(c2ccccc2)c2ccccc2)[nH]1,outcome,[5],inactive
same,Potency,[1],inactive
C=C1C(=O)C=C[C@]2(C)C[C@@H]3OC(=O)[C@](C)(O)[C@H]3C[C@@H]12,Potency,[11],14.1 µM (active)
CC(C)C[C@@H]1NC(=O)[C@H](Cc2ccccc2)N(C)C(=O)[C@H](C)NC(=O)c2ccccc2NC(=O)[C@H](Cc2ccc(O)cc2)N(C)C1=O,Potency,[11],8.91 µM (active)
O=C(Nc1nc2cccc(-c3ccc(CN4CCS(=O)(=O)CC4)cc3)n2n1)C1CC1,Potency,[11],38.5 µM (active)
CN(C)c1cc2c(Nc3ccc4c(cnn4Cc4ccccc4)c3)ncnc2cn1,outcome,[19],inactive
same,outcome,[18],inactive
same,outcome,[5],inactive
same,Potency,[1],inactive
N=C(N)c1ccc(OCCCCCOc2ccc(C(=N)N)cc2)cc1 (tested in a mixture with another compound),outcome,[19],inactive
same,outcome,[18],inactive
same,Potency,[12],inactive
same,outcome,[5],inactive
same,Potency,[1],7.08 µM (active)
COC(=O)Nc1nc2ccc(C(=O)c3ccc(F)cc3)cc2[nH]1,Potency,[1],inactive
same,Potency,[3],inactive
same,Potency,[4],1.26 µM (active)
same,Potency,[7],0.961 µM (active)
O=C1NC(=O)C(=Cc2cccc(C(F)(F)F)c2)S1,Potency,[11],13.7 µM (active)
COc1cc2c(cc1O)CCC1C2CC[C@@]2(C)C1CC[C@@H]2O (some centres not stated),Potency,[11],5.44 µM (active)
CCOC(=O)N1CCN(/[N+]([O-])=N/Oc2ccc([N+](=O)[O-])cc2[N+](=O)[O-])CC1,outcome,[5],inactive
same,Potency,[1],inactive
same,Potency,[3],inactive
CCN(CC)CCCC(C)Nc1nc(C)cc(Nc2ccc3nc(C)cc(N)c3c2)n1 (configuration not stated),Potency,[1],inactive
same,Potency,[3],inactive
same,"activity change, negative = inhibition",[4],-23.9%
O=c1cc(-c2ccccc2)[nH]c2nc(Cl)ccc12,outcome,[19],inactive
same,outcome,[18],inactive
same,Potency,[12],inactive
same,outcome,[5],inactive
same,Potency,[1],inactive
O=C(O)C=Cc1ccc(O)c(O)c1,Potency,[11],43.2 µM (active)
CCC1(O)CC2CN(CCc3c([nH]c4ccccc34)[C@@](C(=O)OC)(c3cc4c(cc3OC)N(C=O)C3[C@]45CCN4CC=C[C@@](CC)([C@@H](OC(C)=O)[C@]3(O)C(=O)OC)[C@H]45)C2)C1 (some centres not stated),Potency,[12],20 µM (active)
same,outcome,[5],inactive
same,Potency,[1],inactive
CCCCC[C@H](CC(=O)NO)C(=O)N[C@H](C(=O)N1CCC[C@H]1CO)C(C)C,Potency,[12],inactive
same,outcome,[5],inactive
same,Potency,[1],inactive
COc1ccc2c3c1OC1C[C@@H](O)C=C[C@@]31CCN(C)C2 (some centres not stated),"parasite growth, % of DMSO control",[20],89.5%
same,"parasite growth, % of control (lower = inhibition)",[21],65.2%
same,Potency,[1],inactive
